Results from PubChem BioAssay (EPA / NIEHS).
Where “and” joins values, the source holds several entries; their conditions need not be identical. Identical values can stand only once. A structure can be active in one record and inactive in another. Calls of active or inactive are those of the source. How the source made its calls: active means hit-call score of the fitted dose curve at least 0.9, where 1 is the maximum; inactive means score below 0.9.

What was measured:
Conditions in all cases: primary human HUVEC with PBMC; actives raise or lower the signal
[1] = read-out: Monocyte Chemoattractant Protein-1 (MCP1), CCL2 (gene 6347); test: BSK_LPS_MCP1: BioMAP Diversity Plus: LPS Assay for Monocyte Chemoattractant Protein-1 (MCP1) Biomarker Activity (AID 2283081);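 on AC50: secreted MCP-1 protein quantified by ELISA in culture supernatant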
How it was run: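 ELISA read-out of MCP-1 after 24 h chemical dosing of a human umbilical vein endothelial cell/peripheral blood mononuclear cell co-culture stimulated with LPS. Gain or loss of signal fitted relative to DMSO controls.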

[2] = BSK_LPS_PGE2: BioMAP Diversity Plus: LPS Assay for Prostaglandin E2 (PGE2) Biomarker Activity (AID 2283082);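 on AC50: secreted prostaglandin E2 measured by ELISA in LPS-stimulated co-culture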
How it was run: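 ELISA read-out of PGE2 from human umbilical vein endothelial cells co-cultured with peripheral blood mononuclear cells under LPS, 24 h post-dose. Gain or loss of signal scored relative to DMSO baseline.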

[3] = read-out: Macrophage colony-stimulating factor (MCSF), CSF1 (gene 1435); test: BSK_LPS_MCSF: BioMAP Diversity Plus: LPS Assay for Macrophage colony-stimulating factor (MCSF) Biomarker Activity (AID 2283083)
How it was run: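 HUVEC + PBMC co-culture (human primary), 24 h post-dose; M-CSF by ELISA; gain/loss of signal fitted bidirectionally vs DMSO baseline.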

[4] = read-out: Tissue Factor, F3 (gene 2152); test: BSK_LPS_TissueFactor: BioMAP Diversity Plus: LPS Assay for Tissue Factor Biomarker Activity (AID 2283084)
How it was run: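 HUVEC/PBMC co-culture, LPS-activated; CD142 ELISA read 24 h post-dose; bidirectional curve fit vs DMSO negative control.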

[5] = read-out: Tumor necrosis factor (Homo sapiens) (UniProt P01375); test: BSK_LPS_TNFa: BioMAP Diversity Plus: LPS Assay for Tumour Necrosis Factor alpha (TNFa) Biomarker Activity (AID 2283085);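 on AC50: TNFa protein level quantified by ELISA in the co-culture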
How it was run: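 HUVEC/PBMC co-culture, LPS-stimulated; 24 h post-dose; TNFa by ELISA; gain or loss of signal fitted bidirectionally vs DMSO baseline.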

[6] = read-out: Vascular cell adhesion molecule 1 (VCAM1), VCAM1 (gene 7412); test: BSK_LPS_VCAM1: BioMAP Diversity Plus: LPS Assay for Vascular cell adhesion molecule 1 (VCAM1) Biomarker Activity (AID 2283086)
How it was run: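 ELISA read-out of VCAM-1 at 24 h post-dosing in an LPS-driven HUVEC/PBMC primary human co-culture; gain or loss of signal fitted bidirectionally against DMSO baseline. Cytotoxicity tracked in parallel cultures by SRB total-protein staining.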

[7] = read-out: CD38, CD38 (gene 952); test: BSK_SAg_CD38: BioMAP Diversity Plus: SAg Assay for CD38 Biomarker Activity (AID 2283087)
How it was run: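 Measures CD38 on a human endothelial/PBMC co-culture driven by SEB and TSST-1, 24 h after compound exposure, using ELISA with fluorescence detection; DMSO defines baseline for bidirectional curve fitting.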

[8] = read-out: CD40, CD40 (gene 958); test: BSK_SAg_CD40: BioMAP Diversity Plus: SAg Assay for CD40 Biomarker Activity (AID 2283088)
How it was run: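 HUVEC/PBMC co-culture, 24 h post-dose; CD40 by ELISA, fluorescence intensity; bidirectional fit vs DMSO negative control.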

[9] = read-out: CD69, CD69 (gene 969); test: BSK_SAg_CD69: BioMAP Diversity Plus: SAg Assay for CD69 Biomarker Activity (AID 2283089);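 on AC50: cell surface CD69 protein quantified by ELISA with fluorescence detection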
How it was run: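 Primary human vascular co-culture (umbilical vein endothelium with peripheral blood mononuclear cells) exposed to test chemical for 24 h. CD69 levels quantified by fluorescence ELISA; DMSO served as negative control for bidirectional fitting.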

[10] = read-out: Monocyte Chemoattractant Protein-1 (MCP1), CCL2 (gene 6347); test: BSK_SAg_MCP1: BioMAP Diversity Plus: SAg Assay for Monocyte Chemoattractant Protein-1 (MCP1) Biomarker Activity (AID 2283090)
How it was run: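 Values derive from bidirectional fitting of ELISA-measured MCP1 against DMSO controls. Readings were taken 24 h after dosing human vascular endothelial cells co-cultured with peripheral blood mononuclear cells under superantigen stimulation.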

Measured: AC50

Tumor necrosis factor (Homo sapiens), sequence (P01375 whole entry, looked up): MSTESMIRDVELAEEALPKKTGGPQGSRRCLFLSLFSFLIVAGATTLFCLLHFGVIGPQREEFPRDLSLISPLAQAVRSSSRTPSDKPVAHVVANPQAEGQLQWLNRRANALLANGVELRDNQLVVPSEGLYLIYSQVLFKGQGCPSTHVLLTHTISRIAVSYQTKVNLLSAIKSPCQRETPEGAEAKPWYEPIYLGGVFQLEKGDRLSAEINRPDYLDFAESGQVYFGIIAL

CCOP(=S)(OCC)SCSP(=S)(OCC)OCC
active: [3] 2.72 µM
not listed: [10]
inactive: all other assays above

COc1cc(OC)nc(NC(=O)NS(=O)(=O)c2ncccc2C(=O)N(C)C)n1
not listed: [1] | [10]
inactive: all other assays above

CCC(C)(C)c1ccc(O)c(C(C)(C)CC)c1
inactive: [2]
active: [1] 25.1 µM | [3] 18.4 µM | [4] 15.9 µM | [5] 13.1 µM | [6] 25 µM | [7] 14.9 µM | [8] 13 µM | [9] 13.7 µM

CC(=O)C(Cl)C(=O)N(C)C (stereo unspecified)
active: [1] 27 µM | [2] 7.26 µM | [3] 11.8 µM | [4] 9.35 µM | [5] 9.78 µM | [6] 20 µM | [7] 20 µM | [8] 20 µM | [9] 16.7 µM

CC(C)(C)CC(C)(C)c1ccc(O)cc1
active: [1] 10.5 µM | [3] 9.26 µM | [4] 9.02 µM | [5] 10 µM | [7] 7.91 µM | [8] 7.96 µM | [9] 11.5 µM
inactive: [2]

CCC(=O)C(CC(C)N(C)C)(c1ccccc1)c1ccccc1 (stereo unspecified)
not listed: [10]
inactive: all other assays above

Oc1ccc(-c2ccccc2)cc1
not listed: [1] | [10]
inactive: all other assays above

ClC1=C(Cl)[C@]2(Cl)[C@H]3[C@H]([C@H]4C=C[C@H]3C4)[C@@]1(Cl)C2(Cl)Cl
inactive: [3] | [4] | [6]
active: [2] 0.142 µM | [5] 0.296 µM | [7] 4.55 µM | [8] 4.46 µM

CC(C)(c1ccccc1)c1ccc(O)c(C(C)(C)c2ccccc2)c1
inactive: [2]
active: [1] 10.1 µM | [3] 9.66 µM | [4] 12.6 µM | [5] 12.3 µM | [6] 12.9 µM | [7] 10.5 µM | [9] 11.9 µM

O=C1C2(Cl)C3(Cl)C4(Cl)C(Cl)(Cl)C5(Cl)C3(Cl)C1(Cl)C5(Cl)C24Cl (stereo unspecified)
active: [1] 10.7 µM | [2] 9.92 µM | [3] 10.6 µM | [4] 12 µM | [5] 11.6 µM | [6] 9.63 µM | [7] 7.7 µM | [8] 8.7 µM | [9] 8.18 µM

Nc1cccc2ccccc12
active: [4] 9.83 µM
inactive: all other assays above

O=C(Nc1ccc2[nH]ccc2c1)c1cc2cc(F)ccc2n1Cc1cccc(F)c1
active: [1] 10.4 µM | [2] 20 µM | [3] 14 µM | [4] 8.59 µM | [5] 26.5 µM | [6] 11.9 µM | [7] 10.3 µM | [8] 8.2 µM | [9] 10.6 µM | [10] 9.29 µM

COc1cc(-c2ccc(N)c(OC)c2)ccc1N
active: [2] 3.63 µM and 9 µM | [3] 19.2 µM | [4] 19.2 µM | [6] 23.9 µM
inactive: [3] | [4] | [5] | [6] | [7] | [8] | [9] | [10]

O=[N+]([O-])c1ccc2c3c(cccc13)CC2
active: [7] 20 µM
inactive: all other assays above

CCCCC(CC)CO[N+](=O)[O-] (stereo unspecified)
not listed: [10]
inactive: all other assays above

CCOP(=S)(OCC)Oc1nc(Cl)c(Cl)cc1Cl
inactive: [1] | [2] | [4] | [5]
active: [3] 20 µM | [6] 29.2 µM | [7] 32.3 µM | [8] 33.1 µM | [9] 20 µM

Nc1ncc([N+](=O)[O-])s1
inactive: all assays above

Cc1ccccc1N
not listed: [10]
inactive: all other assays above

CCOP(=S)(OCC)Oc1ccc(S(C)=O)cc1 (stereo unspecified)
inactive: all assays above

COP(=S)(OC)Oc1c(Cl)cc(C)cc1Cl
active: [6] 13.8 µM
inactive: all other assays above

ClCC(Cl)CCl
not listed: [10]
inactive: all other assays above

C(=NC1CCCCC1)=NC1CCCCC1
active: [1] 30 µM | [3] 20 µM | [4] 34.8 µM | [5] 35.1 µM | [6] 30.4 µM | [7] 14.1 µM | [8] 17.3 µM | [9] 7.97 µM | [10] 19.3 µM
inactive: [2]

O=Cc1cccc(Oc2ccccc2)c1
not listed: [10]
inactive: all other assays above

CC12CC1(C)C(=O)N(c1cc(Cl)cc(Cl)c1)C2=O (stereo unspecified)
not listed: [10]
inactive: all other assays above

NC(=O)O
inactive: all assays above

O=C(O)C(F)(F)C(F)(F)C(F)(F)C(F)(F)C(F)(F)C(F)(F)C(F)(F)C(F)(F)C(F)(F)C(F)(F)F
inactive: [2] | [3] | [4] | [6] | [7] | [9]
active: [2] 22.3 µM | [3] 31.4 µM | [4] 30.2 µM | [5] 31.4 µM and 4.39 µM and 4.42 µM | [6] 29.6 µM | [7] 37.4 µM | [8] 29.2 µM and 5.41 µM and 5.27 µM | [9] 30.5 µM

COC(=O)Cc1ccccc1
active: [8] 31.3 µM
inactive: [1] | [2] | [3] | [4] | [5] | [6] | [7] | [8] | [9]

C=CC(=O)OCCCCCC(C)C
inactive: all assays above

CC1(C)Cc2cccc(O)c2O1
active: [2] 4.31 µM
inactive: all other assays above

CCSC(C)CC1CC(=O)C(C(CC)=NOC/C=C/Cl)=C(O)C1 (stereo unspecified)
not listed: [10]
inactive: all other assays above

CC(C)(C)c1cc(O)ccc1O
active: [1] 13 µM | [2] 5.94 µM | [3] 12.1 µM | [4] 20 µM | [5] 9.38 µM | [6] 8.15 µM | [7] 8.22 µM | [8] 8.26 µM | [9] 5.54 µM | [10] 8.93 µM

NC(=S)Nc1ccccc1
inactive: all assays above

CCCCCCCCC(=O)NCc1ccc(O)c(OC)c1
active: [2] 12.8 µM
not listed: [10]
inactive: all other assays above

Cn1sc(Cl)cc1=O
active: [3] 29.5 µM | [5] 31.2 µM | [6] 29.3 µM | [7] 31.3 µM | [8] 26.4 µM | [9] 26.4 µM
inactive: [2] | [4]

COC(=O)c1sccc1S(=O)(=O)NC(=O)Nc1nc(C)nc(OC)n1
not listed: [1] | [10]
inactive: all other assays above

OCc1ccco1
not listed: [1]
inactive: all other assays above

CC(C)(OO)c1ccccc1
not listed: [1]
inactive: all other assays above

Oc1c(I)cc(I)cc1I
inactive: [2] | [4] | [5]
active: [3] 31.1 µM | [6] 14.3 µM | [7] 25.4 µM | [8] 25.3 µM | [9] 29.4 µM | [10] 32.3 µM

O=c1[nH]c(=O)[nH]c(=O)[nH]1
not listed: [1] | [10]
inactive: all other assays above

ClC(Cl)=C(Cl)C(Cl)=C(Cl)Cl
inactive: [2] | [7] | [8] | [9]
active: [3] 32.1 µM | [4] 33.2 µM | [5] 30.9 µM | [6] 31.4 µM
